Results on 1 compound are retold here after PubChem BioAssay AID743167 (National Center for Advancing Translational Sciences (NCATS), 2013).

A short description of this test: Extended Characterization of HPGD Inhibitors: PGE2 Assay in A549 Cells. The following applies: PGE2 HTRF level, 16 h.

Records with an inconclusive call do not appear. Calls of active or inactive are those of the source. Calls follow the shape of the dose curve; as a rule, active = well fitted activation curve with a large enough effect; inconclusive = small, poorly fitted or top-dose-only effect; inactive = flat fitted curve, though single readings scatter.

On to `Cc1cccc(-n2cnc3cc(C(=O)N4CCCCC4)ccc32)c1`, for which the Potency is 469 nM (active).
